# The list is not random: actives were taken first. Their share in the collection is about 3.3%.
# WRN helicase inh – inhibitors of human WRN helicase. AID 651768. Potency, µM (series often up to 114 µM), without a hit: at the highest dose activity change, negative = inhibition, hits mostly inhibitors. WRN helicase unwinding, fluorescent forked duplex, kinetic. 0.46% of 360,000 active. Q14191; further: potency means the concentration at half of the fitted maximal effect; nearly all actives have a fitted effect of over 55% in size
#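 WRN at 20 nM final preincubated with compound 15 min at room temperature; reaction started with 100 nM fluorophore/quencher forked duplex oligonucleotide and 2 mM ATP final. Unwinding followed kinetically by red fluorescence (ex 525, em 598 nm).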
# USP1 inh – inhibitors of human USP1/UAF1 deubiquitinase. recombinant USP1/UAF1, Ub-Rhodamine cleavage fluorescence. 0.23% of 390,000 active. Potency, µM (top dose mostly 57.1 µM), without a hit: at the top dose activity change, negative = inhibition, usual class: inhibitors. O94782; further: potency means the concentration at half of the fitted maximal effect; nearly all actives have a fitted effect of over 60% in size
#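 1 nM enzyme complex + cpd, 15 min RT; start with Ub-Rho 150nM final; kinetic fluorescence ex 480/em 540, 6 reads q60 s. Buffer 50mM HEPES pH 7.8, 0.5mM EDTA, 0.1 mg/ml BSA, 1mM TCEP, 0.01% Tween-20.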
# PLK1 PBD block – inhibitors of human PLK1 polo-box domain binding; Potency, µM, without a hit: max response, negative = inhibition, hits mostly inhibitors; P53350; AID 720504; 2.8% of 360,000 active; Plk1 PBD binding of FITC phosphopeptide, fluorescence polarization; further: potency means the concentration at half of the fitted maximal effect; series mostly up to about 57 µM; nearly all actives have a fitted effect of over 65% in size
# Target sequence (P53350 whole entry, looked up, the tested form may be a part): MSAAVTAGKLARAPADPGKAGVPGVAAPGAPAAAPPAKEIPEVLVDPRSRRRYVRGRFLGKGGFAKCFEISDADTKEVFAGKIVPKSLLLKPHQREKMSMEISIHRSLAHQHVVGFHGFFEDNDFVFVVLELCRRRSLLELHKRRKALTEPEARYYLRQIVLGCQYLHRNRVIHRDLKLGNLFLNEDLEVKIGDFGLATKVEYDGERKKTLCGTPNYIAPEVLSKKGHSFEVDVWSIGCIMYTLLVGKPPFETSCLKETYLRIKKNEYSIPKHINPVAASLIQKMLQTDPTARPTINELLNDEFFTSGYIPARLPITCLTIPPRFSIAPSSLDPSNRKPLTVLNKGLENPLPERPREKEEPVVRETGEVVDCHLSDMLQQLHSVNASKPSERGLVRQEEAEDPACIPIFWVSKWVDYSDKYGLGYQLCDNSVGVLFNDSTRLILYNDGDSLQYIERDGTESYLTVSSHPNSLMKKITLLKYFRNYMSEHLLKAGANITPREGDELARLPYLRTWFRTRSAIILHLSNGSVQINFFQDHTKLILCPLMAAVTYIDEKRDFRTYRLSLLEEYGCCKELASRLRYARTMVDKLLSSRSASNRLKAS
# USP2a block – USP2a (human) protease inhibition | 0.01% of 330,000 active | Potency, µM (top dose mostly 38.3 µM), without a hit: top-dose activity change, negative = inhibition, hits mostly inhibitors | O75604 | USP2 core, Ub-CHOP2 coupled fluorogenic reporter, 485/531;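 further: potency means the concentration at half of the fitted maximal effect; plate controls were DMSO wells for no effect and full inhibition by NEM control for full effect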
#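 Deubiquitinase activity read as fluorescence (485/531 nm) after Ub-CHOP2 cleavage activates the enterokinase reporter on its substrate; USP2 core 10nM, Ub-CHOP2 and substrate 25nM each, 30min compound preincubation then 60min RT; data normalized to NEM, curves fitted.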
# PI5P4K alpha inh – inhibitors of human PI5P4K alpha. P48426. PI5P4Kalpha enzyme, ADP-Glo luminescence, 60 min; active compounds read low. max response, %. 1.2% of 330,000 active; active means max response of -50% or lower; inconclusive means between -30% and -50%; inactive means -30% or higher; further: value at the top dose of about 77 µM
#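 Reactions run in 0.038 M HEPES pH 7.4, 0.28 mM EGTA, 0.1% CHAPS and 5% DMSO, with PI5P4Kalpha, substrate, compound and 5 microM ATP final, one hour at room temperature. Readout is ADP-Glo luminescence.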
# Numbers without * were called inactive; ? = inconclusive; · = no result shown; [ ] = another dose, or the depositor's remark. Unless noted, the call rests on the fitted dose curve; in most records, active means well fitted curve in the direction sought with a large enough effect; inconclusive means small, poorly fitted or top-dose-only effect, or another doubt; inactive means no such curve, though single readings can be large; an effect the other way counts as inactive or inconclusive. Unless noted, on the % scale 0 is the no-effect control and ±100 the full control effect.
SMILES,WRN helicase inh,USP1 inh,PLK1 PBD block,USP2a block,PI5P4K alpha inh
C/C=C(\C)C(=O)N1CC2(CC(c3cccc(NC(=O)CC(c4ccccc4)c4ccccc4)c3)=NO2)C[C@H]1C(N)=O (some centres undefined),·,·,·,1.7%,·
CCn1c(SCC(=O)Nc2ccc3c(c2)OCO3)nc2c1c(=O)n(C)c(=O)n2C,1.6%,-6.6%,-3.5%,-1.4%,-3.2
O=C1CCCCCCCN1Cc1ccccc1,-1.5%,-20.7%,-5.4%,·,-2.9
S=c1[nH]nc(-c2ccncc2)n1/N=C/C=C/c1ccco1,?,-5.6%,?,-9.1%,?
CCCC(=O)Nc1cc(S(=O)(=O)N2CCOCC2)ccc1N1CCCCC1,-8.6%,?,23.8µM*,0.2%,-1.9
Cc1ccc(NC(=S)Nc2cccc3cnccc23)cc1,2.8%,-28.2%,26.7µM*,-0.4%,-18.1
COc1ccc(OC)c(NC(=O)COC(=O)CNC(=O)c2ccc(OC)c(OC)c2)c1,6.8%,-12.6%,-4.1%,0.5%,-1.2
Cc1ccc(/C=C/C(=O)Nc2nccs2)o1,3.2%,-18.0%,-14.0%,2.5%,-5.2
COc1ccc(-c2onc(C)c2C)cc1S(=O)(=O)Nc1cc(Cl)ccc1C,·,6.3%,·,·,·
N#CC1=C(C2CC2)CC(c2ccccc2)C(C#N)=C1N (centres undefined),3.4%[57.1 µM],-8.8%,-23.9%,0.5%,-3.5
CC(C)Oc1ccc(CNC(=O)c2ccc(CS(=O)Cc3ccccc3Cl)o2)cc1 (centres undefined),·,-9.8%,·,·,·
Fc1ccc(Cn2nnnc2C(c2cccs2)N2CCN(C3CCCCC3)CC2)cc1 (centres undefined),1.0%,-19.7%,5.9%,-0.7%,4.2
Cc1ccc(NC(=S)/C(C#N)=C2/Nc3ccccc3S2)cc1,-30.3%,-19.2%,26.7µM*,·,-26.6
O=C(NCc1ccc(F)cc1)c1cc(-c2ccc(Cl)cc2)n[nH]1,·,5.1%,·,·,·
Cc1cn2c(=O)c(S(=O)(=O)NCCc3ccccc3)c(C)nc2s1,·,-11.4%,·,·,·
CC(C)Oc1ccc(CNC(=O)c2ccc3nc(Cc4ccccc4)oc3c2)cc1,·,-27.0%,·,·,·
O=C(O)CCN1C(=O)C2C3CC(C2C1=O)C1C(c2ccccc2)c2sc(=O)[nH]c2SC31 (centres undefined),0.3%,-27.9%,-29.8%,1.9%,-0.1
COc1cc(C=C2C(=O)c3ccccc3C2=O)ccc1O,-7.1%,-5.9%,-17.7%,2.9%,?
CCN(CC)S(=O)(=O)c1ccc(O)c(NC(=O)COc2ccc(S(=O)(=O)N3CCOCC3)cc2)c1,-25.6%,-20.6%,23.8µM*,·,-27.0
Cc1ccc(-n2nc(C(=O)N(C)Cc3ccccc3)c3c4ccccc4n(C)c3c2=O)cc1,·,-11.5%,·,·,·
O=C1NC(=O)C(=Cc2ccccc2[N+](=O)[O-])S1,12.7%,?,13.4µM*,·,?
COc1cc([N+](=O)[O-])ccc1-c1ccc(/C=N\n2cnnc2)o1,-16.0%,-1.5%,-22.5%,-0.6%,-17.1
CCn1c2ccccc2c2n[nH]c(=S)nc21,-11.4%,-11.9%,?,6.0%,-13.8
O=C1C=C(Nc2ccc(F)cc2)c2ccccc2C1=O,-8.4%,25.1µM*,-3.9%,1.4%,-8.7
Cc1ccccc1Cc1c(C)nc2nc(SCC(=O)N(C)c3ccccc3)nn2c1C,·,-8.6%,·,·,·
SMILES,WRN helicase inh,USP1 inh,PLK1 PBD block,USP2a block,PI5P4K alpha inh
Cc1cc(C)cc(OCC(O)CN2CCC(CN3C(=O)c4cccc5cccc(c45)C3=O)CC2)c1 (centres undefined),37.4%,-15.1%,26.7µM*,0.5%,-4.0
Fc1ccc(Nc2ncnc3sc4c(c23)CCC4)cc1,2.8%,-26.0%,3.3%,-0.5%,-1.9
COc1ccc(N2CCN(CCCNC(=O)c3cnn(-c4ccc(C)cc4)c3-n3cccc3)CC2)cc1,·,-18.9%,·,·,·
O=S(=O)(NCc1ccccc1)c1ccc(Cl)cc1,-1.5%,-20.0%,-14.0%,2.1%,0.4
O=C1c2ccccc2C(=Cc2cccnc2)c2ccccc21,-4.4%,?,-10.2%,·,-54.1*
O=C(O)CC1S/C(=N/N=C/c2ccc(-c3ccc(Cl)cc3[N+](=O)[O-])o2)NC1=O (centres undefined),?,?,16.8µM*,-2.0%,-52.4*
CCC(=O)N1c2ccccc2CC1C(=O)NCCN1CCN(c2cc(Cl)ccc2C)CC1 (centres undefined),·,-25.0%,·,·,·
CC1CCC(=C(C#N)c2nc(-c3cc4ccccc4oc3=O)cs2)CC1 (centres undefined),-5.7%,-19.8%,26.7µM*,1.1%,-8.4
CCOC(=O)CSc1nc(N)nc(C)c1Cl,1.2%,-9.6%,29.9µM*,0.9%,2.6
O=C1OC2(c3ccccc31)c1ccccc1-c1ccccc12,-26.9%,-10.9%,-4.0%,·,-1.7
C=CCn1c(COc2ccccc2)nnc1SC(C)C(=O)N/N=C/c1cc(Cl)ccc1O (centres undefined),-24.3%,-6.0%,26.7µM*,-1.5%,-18.1
COc1ccc(C(=O)COC(=O)CCn2c(C)csc2=O)c(OC)c1,-11.7%,-15.9%,-2.5%,·,-65.2*
COc1ccc(NC(=O)C2CCN(S(=O)(=O)c3cccc(-c4noc(C)n4)c3)CC2)cc1OC,·,-7.0%,·,·,·
O=C(O)c1cccc(Cn2c(Cl)c(/C=N/Nc3ccccc3)sc2=O)c1,-14.7%[11.6 µM],-15.3%,?,-8.8%,-63.8*
O=C1NC(=S)S/C1=C\C=C\c1ccc([N+](=O)[O-])o1,39.8µM*,-23.8%,21.2µM*,-9.3%,-95.8*
O=C(CCn1c(=O)c2ccccc2n(CC(=O)Nc2ccc(F)cc2)c1=O)NCCc1ccccc1,·,-30.2%,·,·,·
Cc1nn(-c2ccccc2)c2[nH]c(=O)c(CNc3ccc(N4CCOCC4)cc3)cc12,-34.9%,-14.8%,2.99µM*,-12.1%,-25.3
O=C(CCCCn1cnc2c(=S)nc[nH]c21)Nc1ccc(C(=O)O)c(O)c1,?,-9.1%,-16.7%,·,-67.6*
COC(=O)CN1C(=S)N(c2ccc(OC)cc2)C(=O)/C1=C/c1ccc(N2CCOCC2)cc1,7.9%,28.2µM*,-22.7%,7.8%,0.1

# Screens from PubChem BioAssay.
